Shown is part of a subset that was picked to be rich in hits.
CD40 NFkB inh – CD40 pathway inhibition in BL2 cells; BL2 NF-kB luciferase reporter, CD40L-induced, 4 h; inhibition, % at 10 µM; 0.94% of 83,000 active;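 active means mean inhibition of at least 50% with a set share of replicates also reaching that level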;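 further: 0% = neutral control wells and 100% = IKK inhibitor VII at 50 µM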
The depositor's hits bear a star; ! = not confirmed by another sample; [ ] = another dose, or the depositor's remark.

SMILES	CD40 NFkB inh
COc1ccc(C(=O)Nc2nnc(S(=O)(=O)Cc3ccccc3)s2)cc1	6
O=C(Nc1ccccc1F)N1CC(=O)N2[C@@H](CO)[C@@H](c3ccc(-c4cccnc4)cc3)[C@@H]2C1	9[25 µM]
COc1cccc(CN(C)C(=O)C23CC4CC(CC(NC(C)=O)(C4)C2)C3)c1OC	5
O=C(C[C@@H]1CC[C@@H]2[C@H](COC[C@@H](O)CN2S(=O)(=O)c2ccc(Cl)cc2)O1)NCCN1CCCCC1	1
CCN1CC(=O)N2[C@@H](CO)[C@@H](c3ccc(Br)cc3)[C@@H]2C1	-17[25 µM]
COc1ccc(NC(=O)N2CC[C@@H]3[C@@H](CO)N(C)c4ccc(-c5ccccc5F)cc4[C@@H]32)cc1	-1[25 µM]
c1ccc(Cn2nnc3c(N4CCCC4)ncnc32)cc1	-6
COc1cccc(CN(C)C[C@H]2OCc3ccccc3-c3c(n(C)c4ccccc34)C(=O)N([C@H](C)CO)C[C@H]2C)c1	19
COc1ccc(NC(=O)O/N=C/c2c(C)nn(C(C)(C)C)c2C)cc1	64*
CN(C)C(=O)c1ccc(-c2ccc3c(c2)[C@@H]2[C@@H](CCN2C(=O)C2CCCCC2)[C@@H](CO)N3C)cc1	-4
COc1ccccc1NC(=O)N1C[C@@H]2[C@H](c3ccccc31)[C@H](CO)N2C(=O)c1ccccc1	-7[25 µM]
NC(c1csc(NC(=O)Nc2cccc(Cl)c2)n1)c1ccccc1Cl (stereo not given)	59*
OC[C@H]1[C@H](c2ccc(C#CC3(O)CCCC3)cc2)[C@H]2CN(Cc3cncnc3)CCCCN21	-20[25 µM]
COc1ccc(C(=O)NCC(=O)NCCc2c[nH]c3ccccc23)cc1OC	17
C[C@@H]1CN([C@@H](C)CO)C(=O)c2cccc(NC(=O)c3ccncc3)c2O[C@H]1CN(C)S(=O)(=O)c1ccccc1	-9[25 µM]
COc1ccc(C(=O)Nc2ccc(N3CCOCC3)cc2)cc1S(=O)(=O)N1CCOCC1	17*
COc1ccc2c3c(n(C)c2c1)[C@H](CO)N(C(=O)Nc1ccc(F)cc1)CC31CCN(C(=O)Nc2c(C)noc2C)CC1	19[25 µM]
C[C@@H]1CN([C@@H](C)CO)C(=O)c2cccc(NC(=O)Nc3ccc(F)cc3)c2O[C@@H]1CN(C)S(=O)(=O)c1ccc(Cl)cc1	10[25 µM]
Cc1cc(Br)ccc1SCC(=O)Nc1cccnc1	2
Nc1nc2ccccc2cc1S(=O)(=O)c1ccccc1	6
O=S(=O)(/C(=C\c1ccc(C(F)(F)F)cc1)c1nc2ccccc2[nH]1)c1ccccc1	60*
C[C@@H]1CN(C)C(=O)Cc2cc(N)ccc2O[C@H]1CN(C)C(=O)OC(C)(C)C	-2
COc1cc(NC(=O)c2ccc(-c3c(C)noc3C)c3ccoc23)cc(OC)c1OC	2
c1ccc(-c2noc(-c3ccc4c(c3)OCO4)n2)nc1	75*
O=C(Cc1ccccc1)N1C[C@@H]2[C@H](c3ccccc31)[C@@H](CO)N2C(=O)C1CCCC1	5
SMILES	CD40 NFkB inh
OC(CCN1CCCCC1)c1ccc(-c2ccccc2)cc1 (stereo not given)	57*
C[C@@H]1CN([C@@H](C)CO)C(=O)c2ccccc2-c2ccccc2CO[C@@H]1CN(C)Cc1ccccc1	15
CN1C[C@@H]2[C@H](c3ccccc31)[C@H](CO)N2C(=O)Nc1ccccc1Cl	13[25 µM]
CCc1cnc(N2[C@H](C#N)[C@H](c3ccc(C#CCC4CCCC4)cc3)[C@@H]2CO)s1	56*[25 µM]
COc1ccc(S(=O)(=O)N(C)C[C@@H]2OCCCC[C@H](C)Oc3ccc(NC(=O)Nc4ccc(C(F)(F)F)cc4)cc3C(=O)N([C@@H](C)CO)C[C@@H]2C)cc1	-6
COc1ccc(S(=O)(=O)N(C)C[C@H]2OCCCC[C@H](C)Oc3ccc(NC(=O)Nc4ccc(F)cc4)cc3C(=O)N([C@H](C)CO)C[C@@H]2C)cc1	4
O=C(Nc1ccccc1)c1cccc(N2CCCC2=O)c1	-43
Cc1cc(-c2nnc3n2N=C(c2ccc(-c4ccccc4)cc2)CS3)n[nH]1	19
COC(=O)c1ccccc1NC1=C/C(=N\S(=O)(=O)c2cccs2)c2ccccc2C1=O	33*
CCCNC(=O)[C@H]1[C@H](CO)[C@H]2Cn3c(ccc(-c4ccccc4)c3=O)[C@@H]1N2C(=O)Nc1ccccc1	2[25 µM]
O=C(Nc1ccc(C(F)(F)F)cc1)N1C[C@@H]2N[C@H](C1)C2c1ccc(-c2ccccc2)cc1 (stereo not given in full)	70*!
C[C@H](CO)N1C[C@H](C)[C@@H](CN(C)C(=O)Nc2ccccc2)OCCCC[C@H](C)Oc2ccc(NC(=O)Nc3ccccc3)cc2C1=O	6[25 µM]
Cc1ccc(NC(=O)CNC(=O)c2cccc(Cl)c2)nc1	66*
CCC(=O)N1[C@@H]2Cn3c(cccc3=O)[C@H]1[C@@H](C(=O)NC1CCCC1)[C@@H]2CO	2
CC1(C)CC(=O)C/C(=N/Nc2nc3ccccc3s2)C1	50*
CCc1nnc(NC(=O)C2CCCN(C(=O)c3ccc(Cl)cc3)C2)s1 (stereo not given)	-40
O=C(C[C@@H]1C[C@@H]2c3cc(NC(=O)Nc4ccccc4)ccc3O[C@@H]2[C@@H](CO)O1)NCc1ccccc1	-2[25 µM]
C[C@H](O)C#Cc1ccc([C@@H]2[C@@H](CO)N3CCCCN(C(=O)c4ccc5c(c4)OCO5)C[C@H]23)cc1	3[25 µM]
C[C@@H]1CN([C@H](C)CO)C(=O)Cc2cc(NC(=O)Nc3ccc(C(F)(F)F)cc3)ccc2O[C@@H]1CN(C)CC1CCCCC1	32
C[C@H](CO)N1C[C@H](C)[C@@H](CN(C)Cc2cccc(F)c2)OCc2ccccc2-c2c(n(C)c3ccccc23)C1=O	20
Clc1nc(CN2CCOCC2)nc2sc3c(c12)CCC3	-1
N#C[C@@H]1[C@H](c2ccc(-c3cccc(F)c3)cc2)[C@H](CO)N1C(=O)NC1CCCC1	22[25 µM]
C[C@H](NC(=O)[C@@H]1[C@@H](CO)[C@@H]2Cn3c(ccc(-c4ccncc4)c3=O)[C@@H]2N1C)c1ccccc1	-11[25 µM]
COc1cc(C=NOC(=O)Nc2ccccc2)cc(OC)c1OC	-26
COCCCNc1ccn2nc(-c3cc(OC)c(OC)c(OC)c3)cc2n1	1
SMILES	CD40 NFkB inh
NC(=S)NN=Cc1c[nH]c2nccnc12	67*
C[C@@H]1CN([C@H](C)CO)C(=O)c2ccccc2-c2ccccc2CO[C@H]1CN(C)S(=O)(=O)c1cn(C)cn1	-8[25 µM]
CN(C)C(=O)C[C@@H]1CC[C@@H]2[C@H](COc3ccc(NC(=O)C4CCC4)cc3C(=O)N2C)O1	8
COc1cccc(CN2[C@@H]3CNC[C@H]2C3c2ccc(-c3ccc(C)cc3)cc2)c1 (stereo not given in full)	1
CS(=O)(=O)N1[C@H](C#N)[C@H](c2ccccc2-c2ccccc2F)[C@@H]1CO	-9[25 µM]
c1ccc2nc(-c3nc4ccccc4o3)ccc2c1	82*
C[C@@H]1CN([C@H](C)CO)C(=O)c2ccccc2-c2ccccc2CO[C@@H]1CN(C)Cc1ccc(C(=O)O)cc1	-8
O=C(NCCN1CCOCC1)c1cccc(S(=O)(=O)N2CCCC2)c1	2
CN1C(=O)c2cc(NC(=O)C3CCOCC3)ccc2OC[C@H]2O[C@@H](CC(=O)NCC3CC3)CC[C@H]21	0
O=C(C1CCOCC1)N1CC(=O)N2[C@@H](CO)[C@@H](c3ccc(C#CCc4ccccc4)cc3)[C@@H]2C1	5[25 µM]
C/C=C/c1ccc([C@@H]2[C@@H](CO)N(C(=O)NC(C)C)[C@H]2CN(C)C(C)=O)cc1	3
c1ccc(CCc2ccccc2-c2nc(-c3ccccn3)no2)cc1	11
N#C[C@H]1[C@H](c2ccccc2C2=CCCCC2)[C@H](CO)N1C(=O)NC1CCCCC1	13
CCCNC(=O)C[C@H]1CC[C@@H]2[C@H](COC[C@H](O)CN2C(=O)c2ccc(F)cc2)O1	-14[25 µM]
COC(=O)c1ccc(CSc2nnnn2-c2ccccc2)o1	-9
